Records with an inconclusive call do not appear. A call without a number means that no potency is given here. Values without a mark were called inactive. Activity calls are given as the source filed them. Calls follow the shape of the dose curve; as a rule, active = well fitted inhibition curve with a large enough effect; inconclusive = small, poorly fitted or top-dose-only effect; inactive = flat fitted curve, though single readings scatter.
tested on: Zika virus NS2B-NS3 protease; experiment: Primary screen GU AMC qHTS for Zika virus inhibitors (AID 1347154); settings: Zika NS2B-NS3 unlinked protease, AMC fluorogenic substrate; series mostly up to 54.1 µM; also: nearly all actives have a fitted effect of over 70% in size
Outline: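 Unlinked Zika NS2B hydrophilic domain/NS3 protease domain noncovalent complex (25 nM final) in 10 mM Tris-HCl pH 8.0, 0.01% Tween 20, with AMC peptide substrate. Fluorescence (ex 340, em 450 nm) change over 15 min, room temperature; percent inhibition fitted to 4-parameter Hill equation.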
Potency is read from the fitted curve at half-maximal effect.

Question: For `O=C(O)CCCCC1CCSS1` (configuration not stated), which Potency is on record?
Answer: inactive

Question: With `Nc1ccc(C(=O)Oc2ccccc2)c(O)c1` as the compound, how does the Potency read?
Answer: inactive

Question: With `Cc1c(N(C)C)c(=O)n(-c2ccccc2)n1C` as the compound, how does the Potency read?
Answer: inactive

Question: With `C[C@@H](N)C(=O)O` as the compound, how does the Potency read?
Answer: inactive

Question: With `CCCCCOC(=O)Nc1nc(=O)n([C@@H]2O[C@H](C)[C@@H](O)[C@H]2O)cc1F` as the compound, how does the Potency read?
Answer: inactive

Question: Which Potency does the source give for `Nc1ccc(S(=O)(=O)c2ccc(N)cc2)cc1` here?
Answer: inactive

Question: How did the Potency turn out when `CCOC(=O)[C@H](CCc1ccccc1)N[C@@H](C)C(=O)N1Cc2cc(OC)c(OC)cc2C[C@H]1C(=O)O` was run?
Answer: inactive

Question: Which Potency does the source give for `Cc1cc(O)cc(C)c1Cl` here?
Answer: inactive

Question: Which Potency does the source give for `CCOc1ccc(C(=O)OCCN(CC)CC)cc1` here?
Answer: inactive

Question: With `O=C(/C=C/c1ccccc1)OCc1ccccc1` as the compound, how does the Potency read?
Answer: inactive

Question: `OC[C@@H](O)[C@@H](O)[C@H](O)[C@H](O)CO` was tested. Which Potency did it give?
Answer: inactive

Question: How did the Potency turn out when `C[N+]1(C)CCCC(OC(=O)C(O)(c2ccccc2)c2ccccc2)C1` (configuration not stated) was run?
Answer: inactive

Question: With `Nc1c2c(nc3c1CCC3)CCCC2` as the compound, how does the Potency read?
Answer: inactive

Question: How did the Potency turn out when `CC(=O)Nc1ccc(C(=O)O)cc1` was run?
Answer: inactive

Question: `Cc1c(C)c2c(c(C)c1OC(=O)c1cccnc1)CC[C@@](C)(CCC[C@H](C)CCC[C@H](C)CCCC(C)C)O2` was tested. Which Potency did it give?
Answer: inactive

Question: For `O=C1CC[C@@H](C(=O)O)N1`, which Potency is on record?
Answer: inactive

Question: With `NS(=O)(=O)c1ccc(C(=O)O)cc1` as the compound, how does the Potency read?
Answer: inactive

Question: With `CC(O)CCCCn1c(=O)c2c(ncn2C)n(C)c1=O` (configuration not stated) as the compound, how does the Potency read?
Answer: inactive

Question: For `CCOC(=O)[C@H](CCc1ccccc1)N[C@@H](C)C(=O)N1CCC[C@H]1C(=O)O`, which Potency is on record?
Answer: inactive

Question: How did the Potency turn out when `O[C@@H]1CO[C@H]2[C@@H]1OC[C@@H]2O` was run?
Answer: inactive

Question: With `NC(=O)NS(=O)(=O)c1ccc(N)cc1` as the compound, how does the Potency read?
Answer: inactive

Question: How did the Potency turn out when `Cn1c([N+](=O)[O-])cnc1COC(N)=O` was run?
Answer: inactive

Question: `CCCCCCCCCCOc1cc2c(=O)c(C(=O)OCC)c[nH]c2cc1OCC` was tested. Which activity change, negative = inhibition did it give?
Answer: -1.56% [at 4.99 µM]

Question: How did the Potency turn out when `CC(=O)OCC(COC(C)=O)OC(C)=O` was run?
Answer: inactive

Question: Which Potency does the source give for `O=C(O)/C=C/c1ccc(Cn2ccnc2)cc1` here?
Answer: inactive

Question: With `Cc1cccc(C)c1NC(=O)CC12CCCN1CCC2` as the compound, how does the Potency read?
Answer: inactive

Question: `CCCCCCCCCCCCCCCCC(C(=O)O)C(O)(CC(=O)O)C(=O)O` (configuration not stated) was tested. Which Potency did it give?
Answer: 4.05 µM (active)

Question: How did the Potency turn out when `OC(CCN1CCCC1)(c1ccccc1)C1CCCCC1` (configuration not stated) was run?
Answer: inactive

Question: `NC(=O)CCCCC1CCSS1` (configuration not stated) was tested. Which Potency did it give?
Answer: inactive

Question: Which Potency does the source give for `CCN(CC)S(=O)(=O)c1ccc(C(=O)O)cc1` here?
Answer: inactive

Question: `Cc1ccsc1C(=CCCN1CCC[C@@H](C(=O)O)C1)c1sccc1C` was tested. Which Potency did it give?
Answer: inactive

Question: `CCCCCCCC(=O)OCC(COC(=O)CCCCCCC)OC(=O)CCCCCCC` was tested. Which Potency did it give?
Answer: inactive

Question: For `FC(F)(F)C(Cl)Br` (configuration not stated), which Potency is on record?
Answer: inactive

Question: For `CC[C@H](C)[C@H](N)C(=O)O`, which Potency is on record?
Answer: inactive

Question: For `Cc1c(NC(=O)c2cccnc2)c(=O)n(-c2ccccc2)n1C`, which Potency is on record?
Answer: inactive

Question: With `O=c1[nH]c(=O)n([C@H]2C[C@H](O)[C@@H](CO)O2)cc1I` as the compound, how does the Potency read?
Answer: inactive

Question: `COc1ccc2cc(CCC(C)=O)ccc2c1` was tested. Which Potency did it give?
Answer: inactive
